An excerpt weighted towards active compounds, which were near 4% of everything screened.
KKLEB tox: reduces viability of KKLEB cystic fibrosis airway cells. 360,000 tested, 0.36% active. AID 602141. KKLEB CF airway cells viability, ATPlite luminescence, overnight; stronger effect = lower value; cells stimulated with P. aeruginosa culture filtrate. activity change (cytotoxicity), % at 5 µM;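 active = corrected activity change at or below -50% at 5 µM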
TWEAK Fn14 block: inhibitors of TWEAK-Fn14 interaction signaling. AID 1159606. 360,000 tested, 2% active. TWEAK-stimulated Fn14 reporter cells, luciferase luminescence, 8 h. inhibition, % at 10 µM; in the data active = inhibition above about 50%
TROY signal inh: inhibitors of TROY-dependent NF-kB signaling; inhibition, % at 10 µM; Q293 LMP1-TROYcd NF-kB luciferase reporter, 4 h; 360,000 tested, 0.98% active;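 active = compounds whose plate-normalised and pattern-corrected inhibition of the luciferase reporter signal at the single screening dose is 50% or more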
Peg3 prom inh-1: Peg3 promoter activity inhibition | HeLa PEG-Prom luciferase reporter, luminescence, overnight | inhibition, % at 20 µM | 360,000 tested, 1.7% active | AID 588405;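 active = inhibition of at least 50% at 20 µM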
HIF-2a inh: blocks HIF-2a reporter activity; 360,000 tested, 0.72% active; 786-0 RCC cells HIF-2a reporter, luciferase luminescence, overnight; inhibition, % at 18.8 µM;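 active = inhibition of the luminescence signal of 40% or more relative to plate controls, in a single-dose primary screen at 18.75 µM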
CF NFkB block: cystic fibrosis NF-kB activation inhibition. AID 588850. 360,000 tested, 0.86% active. inhibition, % at 5 µM. KKLEB NF-kB-GFP reporter, PAF-induced, GFP fluorescence overnight;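 active = at least 50% inhibition at 5 µM, scaled per plate between neutral and stimulator controls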;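 also: PAF is a Pseudomonas aeruginosa culture filtrate used as stimulus; plate controls were PAF-stimulated DMSO wells for no effect and unstimulated DMSO wells for full effect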
Peg3 prom inh-2: confirmation of Peg3 promoter inhibitors; shares compounds with Peg3 prom inh-1; HeLa PEG-Prom luciferase reporter, luminescence, overnight; inhibition, % at 20 µM; 1,300 tested, 84% active; AID 602417;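 active = at 20 µM dose, 40% or more inhibition averaged across four replicates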
Starred values were filed as active, the others as inactive; . = not tested or not shown.

SMILES	KKLEB tox	TWEAK Fn14 block	TROY signal inh	Peg3 prom inh-1	HIF-2a inh	CF NFkB block	Peg3 prom inh-2
CCCCCCCNC(=O)C1(CC2CC(c3ccccc3)=NO2)CCNCC1 (stereo not given)	-5.3	-4.1	-17.5	94.0*	-11.2	9.9	78.8*
O=C1/C(=C/c2ccccc2Cl)SC(=S)N1CCCC(=O)N(CCO)c1ccccc1	2.1	60.3*	63.4*	66.7*	70.8*	13.2	90.9*
CCOc1ccc(S(=O)(=O)N(C)c2ccc(OCC(=O)NC3=NCCS3)cc2)cc1	2.2	8.9	-18.6	2.7	4.9	-20.5	.
NC(=O)c1ccc(NC(=O)CNC(c2ccccc2)c2ccccc2)cc1	0.4	0.9	-1.1	-19.9	16.4	8.6	.
O=C(Nc1nc2ccccc2n1CCN1CCOCC1)c1ccccc1	-4.7	13.7	-11.8	-4.7	-10.1	-0.9	.
CCC(C)[C@H](N)C(=O)NC[C@H]1CC[C@H](C(=O)N[C@@H](Cc2ccccc2)C(=O)O)CC1 (stereo not given in full)	8.1	-2.4	-18.4	11.2	7.2	-5.2	.
Cc1nc(-c2ccc(NC(=O)c3ccco3)cc2)cs1	-53.5*	96.6*	50.4*	82.5*	63.8*	5.1	66.6*
COc1cccc(/C=N/NC(=O)c2c(-c3ccccc3)noc2C)c1O	-11.4	-41.8	12.4	55.2*	-6.7	6.8	56.2*
CC(C)(C)c1ccc(C(=O)N2CCNCC2)cc1	-9.9	-5.0	-5.5	-2.9	-1.9	1.4	.
O=C(CNCCC1=CCCCC1)Nc1ccc(N2CCCCCC2)cc1	-10.6	3.1	9.8	86.2*	33.1	15.3	98.9*
O=C(C[C@H]1C[C@H](C(=O)N2CCCCC2)[C@@]2(CCc3ccccc3)c3[nH]c4ccc(Cl)cc4c3CCN2C1=O)NCCN1CCOCC1	-10.2	14.7	5.3	80.2*	9.7	18.9	-2.1
COc1ccccc1OC(=O)c1cc2ccccc2oc1=O	3.5	-8.1	-26.5	-4.3	8.2	-7.6	.
Cc1nn(CC(=O)NCc2ccc(OC(C)C)cc2)c(=O)c2cc(-c3ccccc3)nn12	-3.3	6.4	-3.8	51.0*	10.2	8.4	15.4
COc1cccc(S(=O)(=O)NCc2ccc(C(=O)Nc3ccc(Cl)c(Cl)c3)cc2)c1	3.6	6.1	-1.9	4.7	13.4	-10.9	.
COc1ccc(CC(N)c2csc(NC(=O)Nc3cc(OC)ccc3OC)n2)cc1 (stereo not given)	4.7	-10.0	8.3	93.7*	0.8	-12.9	95.5*
CN(C)CCCN1c2ccc3ccccc3c2Sc2cccc(Cl)c21	-2.0	-8.2	6.2	44.1	-70.2	0.2	.
COc1ccc2sc3cccc(NCCN(C)C)c3c(=O)c2c1	-26.6	-31.7	-44.1	96.9*	-100.5	-13.1	66.3*
Cc1ccc(NC(=O)c2nc[nH]c2C(=O)NCCCCCCNC(=O)c2[nH]cnc2C(=O)Nc2ccc(C)cc2)cc1	3.7	12.7	-10.7	45.7	1.4	4.3	.
CC(C)N1CCc2c(sc(NC(=O)c3cc4cc([N+](=O)[O-])ccc4s3)c2C(N)=O)C1	-1.6	-24.1	-3.2	96.8*	4.6	-38.6	97.9*
O=C(COc1ccc2ccccc2c1)N1c2ccccc2Sc2ccccc21	4.9	-4.2	10.5	19.8	5.8	15.9	.
CC(C)N1CCc2c(sc(NC(=O)c3ccco3)c2C(N)=O)C1	13.0	24.4	12.8	-28.6	-33.7	-18.9	.
COC(=O)[C@@]1(Cc2ccccc2)[C@H]2C(=O)N(C)C(=O)[C@H]2[C@H]2CN=C(SC)N21	14.3	-2.5	-1.1	-7.3	2.0	1.1	.
CCCCCCN1C=CC(=C2C(=O)c3ccccc3C2=O)C=C1	-57.5*	97.0*	81.8*	58.0*	39.2	-20.4	42.8*
O=C(Nc1ccc(Cl)c(Cl)c1)c1ccc(Cl)c(Cl)c1	-3.4	-59.0	-43.2	-127.0	-272.4	-1.6	.
CCC(C)NCCOCCOc1ccc(Cl)c2ccccc12 (stereo not given)	-32.5	-34.7	-50.8	102.0*	10.5	28.8	98.4*
SMILES	KKLEB tox	TWEAK Fn14 block	TROY signal inh	Peg3 prom inh-1	HIF-2a inh	CF NFkB block	Peg3 prom inh-2
CC[C@H](C)[C@H]1O[C@]2(CC[C@@H]1C)C[C@@H]1C[C@@H](CC=C(C)[C@@H](O[C@H]3C[C@H](OC)[C@@H](O[C@H]4C[C@H](OC)[C@@H](O)[C@H](C)O4)[C@H](C)O3)[C@@H](C)C=CC=C3CO[C@@H]4[C@H](O)C(C)=C[C@@H](C(=O)O1)[C@]34O)O2	-51.3*	100.5*	30.2	84.4*	52.5*	56.1*	38.0
Cn1c2ccccc2c2ccc3c(c21)C(=O)C=CC3=O	-12.4	17.6	-12.8	104.5*	-12.1	33.0	100.7*
Cc1cc(=O)oc2cc(OCC(=O)c3ccc4c(c3)NC(=O)CO4)ccc12	-3.5	-4.0	11.5	52.9*	-1.8	0.3	5.0
O=[N+]([O-])c1ccccc1S(=O)(=O)Nc1ccn(Cc2c(F)cccc2Cl)n1	12.3	7.3	1.5	8.4	-0.1	-2.5	.
O=C(/C=C/c1ccccc1O)c1ccco1	3.0	22.8	-34.3	10.0	-15.9	13.8	.
CCc1c(C2CC2)ncn1Cc1cccc(-c2ccccc2)c1	.	.	.	.	1.5	.	.
CCCN(CCC)S(=O)(=O)c1ccc(Cl)c([N+](=O)[O-])c1	-50.1*	17.4	32.9	94.3*	34.5	59.7*	39.8
COc1ccc(N2C(=O)Cc3ccccc3C2=O)cc1	-6.2	-7.8	-14.1	6.1	25.2	10.2	.
NC(=O)CSc1nc(-c2ccccc2)nc2ccccc12	-4.4	15.8	-10.4	6.7	-2.5	-41.3	.
CSc1ccc(S(=O)(=O)NCC(=O)OCC(=O)N2CCC(C)CC2)cc1[N+](=O)[O-]	-5.5	-0.5	14.0	13.7	9.9	-0.4	.
Cc1ccc(/C=C2\SC(=S)N(CCCC(=O)NC3CCCC3)C2=O)cc1	7.5	44.5	-13.2	53.9*	73.5*	13.6	48.5*
CC(C)Cc1ccc(C(C)C(N)=NCCc2ccccc2)cc1 (stereo not given)	-27.6	-13.8	-27.1	104.0*	9.8	9.6	99.2*
COC(=O)CSc1ncccc1-c1nc2ccccc2[nH]1	-1.9	-11.2	-25.0	-27.2	-36.6	1.2	.
CCc1nnc(SCC(=O)NC2CCCC2)nc1CC	-13.9	-5.1	-3.8	-0.2	8.2	-4.7	.
CC(NCC(O)COc1ccc(Br)cc1)c1ccccc1 (stereo not given)	-5.7	-0.2	1.4	-16.2	7.3	-3.3	.
COc1ccc(NC(=O)C(C2CC2)n2c(=O)c(-c3ccccc3)nc3ccccc32)cc1 (stereo not given)	.	.	.	.	-7.1	.	.

Screens from PubChem BioAssay.
